We go through 6 molecules from PubChem BioAssay (Tox21).

Molecules are shown by their SMILES. Where “and” joins values, the source holds several entries; their conditions need not be identical. Equal values may be shown once. Results filed as inconclusive are left out. The source holds several records for some structures; these can differ, active in one and inactive in another. Calls of active or inactive are those of the source. Unless noted, calls follow the shape of the dose curve; as a rule, active = well fitted curve in the direction sought with a large enough effect in the repeat runs; inconclusive = weak or mixed curves; inactive = no such curve, though single readings can be large; an effect the other way counts as inactive or inconclusive.

Assay [1] deals with Progesterone receptor (Homo sapiens) (UniProt P06401). Briefly: qHTS assay to identify small molecule agonists of the progesterone receptor (PR) signaling pathway (AID 1346784; calls by dose curve; also: nearly all actives have a fitted effect of over 30% in size). Put shortly:
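The screen uses PR-UAS-bla HEK 293T cells in charcoal-stripped serum (2%). Compounds are applied for 16 hr at 37C after a 6 hr pre-incubation, and reporter activity is detected with a FRET beta-lactamase substrate after 2 hr at room temperature.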

Assay [2] has the same target. Briefly: qHTS assay to identify small molecule antagonists of the progesterone receptor (PR) signaling pathway (AID 1346795; active = well fitted inhibition curve with a large enough effect in the signal ratio in the repeat runs, not every such curve was filed as active; the % refers to the signal ratio). The method, boiled down:
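After 6 hr plating at 37C in 2% stripped-serum medium, PR-UAS-bla HEK293T cells got compounds, then 1 nM R5020. Sixteen hours later, LiveBLAzer substrate was applied for 2 hr at room temperature and fluorescence was recorded.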

Assay [3] can be described thus: qHTS assay to identify small molecule antagonists of the progesterone receptor (PR) signaling pathway - cell viability counter screen (AID 1346798). Also: series mostly up to about 92 µM; nearly all actives have a fitted effect of over 50% in size. Put shortly: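 Viability was determined by ATP-based luminescence (CellTiter-Glo) in PR-UAS-bla HEK293T cells cultured in 2% charcoal-stripped serum and incubated 16 hr with compounds under R5020 stimulation.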
Assay [4] can be described thus: qHTS assay to identify small molecule agonists of the progesterone receptor (PR) signaling pathway - cell viability counter screen (AID 1346799; calls by dose curve; also: nearly all actives have a fitted effect of over 45% in size). Put shortly: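 Viability was scored by ATP luminescence (CellTiter-Glo, 30 min, room temperature) in the same wells used for the reporter readout, after 16 hr compound exposure of PR-UAS-bla HEK293T cells.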
Background: Quantitative high-throughput screening tests each substance at several concentrations.

Assay [5] in a line: qHTS assay to identify small molecule antagonists of the TGF-beta/Smad signaling pathway - cell viability counter screen (AID 1346824). Also: nearly all actives have a fitted effect of over 50% in size. Put shortly: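 Cytotoxicity counter-screen run in the same wells as the beta-lactamase Smad reporter read: CellTiter-Glo luminescence after 30 min at room temperature. HEK 293T SBE-bla cells had 5 hr compound exposure at 37 C with TGF-beta1 (0.25 ng/mL stock).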

A short description of assay [6]: qHTS assay to identify small molecule agonists of the TGF-beta/Smad signaling pathway (AID 1346859; active = well fitted activation curve with a large enough effect in the signal ratio in the repeat runs, not every such curve was filed as active; the % refers to the signal ratio; also: series mostly up to about 77 µM). Put shortly:
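Dual-wavelength fluorescence (460/530 nm emission) quantified beta-lactamase expression under the Smad binding element in HEK 293T cells following 5 hr compound treatment at 37 C.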

For assay [7], the target named is Thyrotropin-releasing hormone receptor (Homo sapiens) (UniProt P34981). The assay can be described thus: qHTS assay to identify small molecule antagonists of the thyrotropin-releasing hormone receptor (TRHR) signaling pathway (AID 1346877; active = well fitted inhibition curve with a large enough effect in the repeat runs, not every such curve was filed as active; also: series mostly up to about 51 µM). The method, boiled down: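 In this cell-based calcium flux format, HEK293 cells expressing TRHR received test compound for 5 min before the agonist TRH (1 nM final). Dye loading lasted 2 h at 37 °C.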

For assay [8] the target is unchanged. Briefly: qHTS assay to identify small molecule agonists of the thyrotropin-releasing hormone receptor (TRHR) signaling pathway (AID 1346891; calls by dose curve; also: series mostly up to about 58 µM). The method, boiled down:
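Kinetic fluorescence (3 min, 1 s intervals) reported intracellular calcium after compound transfer onto TRHR-Hek293 cells pre-loaded with dye for 2 h at 37 °C.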

The nature of assay [9]: Human pregnane X receptor (PXR) small molecule agonists, qHTS cell viability counter screen (AID 1346977). Also: nearly all actives have a fitted effect of over 50% in size. Put shortly:
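HepG2 cells stably carrying the PXR-Luc reporter are cultured with 5% charcoal-stripped FBS and treated with compounds for 24hr. CellTiter-Fluor is added at 23hr and fluorescence is read after 1hr.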

Assay [10] in a line: Caspase-3/7 induction in HepG2 cells by small molecules, qHTS assay (AID 1346978). Also: nearly all actives have a fitted effect of over 15% in size. Put shortly: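 Caspase-3/7 induction was measured by Caspase-Glo 3/7 luminescence (30 min, room temperature) after a 17 hr compound exposure of wild-type HepG2 cells seeded at 2,000 per well and pre-incubated 5 hr.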
Assay [11] can be described thus: Caspase-3/7 induction in CHO-K1 cells by small molecules, qHTS cell viability counter screen (AID 1346979). Also: nearly all actives have a fitted effect of over 35% in size. Put shortly:
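Seeding: 1,500 CHO-K1 cells/well. Rest: 5hr, 37C. Treatment: compounds in DMSO, 16hr. Read: CellTiter-Fluor, 1hr, fluorescence.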

A short description of assay [12]: Caspase-3/7 induction in CHO-K1 cells by small molecules, qHTS assay (AID 1346980). Also: nearly all actives have a fitted effect of over 15% in size. Put shortly: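 Luminescent Caspase-Glo 3/7 read (30min, room temperature) quantified apoptosis induction. Cells were wild-type CHO-K1, treated with compound for 17hr at 37 C and 5% CO2.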
Assay [13] is described as follows: Caspase-3/7 induction in HepG2 cells by small molecules, qHTS cell viability counter screen (AID 1346981). Also: series mostly up to about 92 µM; nearly all actives have a fitted effect of over 30% in size. Put shortly:
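Counter screen for cytotoxicity: HepG2 exposed 16 hr to compounds, then CellTiter-Fluor viability signal (fluorescence, 1 hr reagent incubation).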

The target in assay [14] is Nuclear receptor subfamily 1 group I member 2 (Homo sapiens) (UniProt O75469). The assay can be described thus: Human pregnane X receptor (PXR) small molecule agonists, qHTS assay (AID 1346982). Also: nearly all actives have a fitted effect of over 35% in size. Also: potency is read from the fitted curve at half-maximal effect. Put shortly:
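Luminescence (ONE-Glo, 30 min RT) after 24 hr compound exposure of PXR-Luc HepG2 cells; cells rested 5 hr post-plating in 5% charcoal-stripped FBS medium.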

Assay [15] concerns the target Cytochrome P450 2D6 (Homo sapiens) (UniProt P10635). The assay can be described thus: Cytochrome P450 Family 2 Subfamily D Member 6 (CYP2D6) small molecule antagonists: luciferase reporter qHTS assay (AID 1671196). Also: nearly all actives have a fitted effect of over 50% in size. Also: potency is read from the fitted curve at half-maximal effect. The method, boiled down:
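Inhibition of CYP2D6 was gauged by loss of luminescence, since light produced tracks the luciferin generated from a proluciferin substrate. A 10 min room-temperature preincubation preceded 1 h NADPH-supported turnover.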
For orientation: A reporter such as luciferase makes a cellular process visible.

For assay [16], the target named is Cytochrome P450 2C19 (Homo sapiens) (UniProt P33261). Briefly: Cytochrome P450 Family 2 Subfamily C Member 19 (CYP2C19) small molecule antagonists: luciferase reporter qHTS assay (AID 1671197). Also: nearly all actives have a fitted effect of over 65% in size. Also: potency is read from the fitted curve at half-maximal effect. The method, boiled down:
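Enzyme-substrate mix with proluciferin substrate (P450-Glo CYP2C19 system) preincubated with compounds 10 min at room temperature; NADPH regeneration solution added, 37C for 1 h; detection reagent stops reaction, luminescence read after 20 min. Ketoconazole positive control.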

A short description of assay [17]: qHTS assay to identify small molecule agonists of the TGF-beta/Smad signaling pathway - cell viability counter screen (AID 1346829). Also: top concentration of the series differs between compounds; nearly all actives have a fitted effect of over 45% in size. The method, boiled down:
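CellTiter-Glo luminescence readout; SBE-bla HEK 293T cells, overnight plating, compound 5 hr at 37 C/5% CO2, then bla substrate 2 hr RT, then CellTiter-Glo 30 min RT.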

For assay [18], the target named is Nuclear receptor subfamily 1 group I member 2 (Rattus norvegicus) (UniProt Q9R1A7). Briefly: Rat pregnane X receptor (rPXR) activation by small molecules, qHTS assay (AID 1346983). Also: nearly all actives have a fitted effect of over 20% in size. Conditions: rPXR luciferase reporter cells, One-Glo luminescence, 24 h; stronger effect = higher value. Put shortly:
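Luminescent readout (One-Glo luciferase, 30 min room temperature) followed 24 hr compound treatment at 37 C of rPXR cells plated 2,000 per well and preincubated 5hr; qHTS format with compounds delivered in DMSO.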
% is scaled to controls: 0 for no effect and ±100 for the full control effect.

Chain of Thyrotropin-releasing hormone receptor (Homo sapiens) (P34981 whole entry, looked up): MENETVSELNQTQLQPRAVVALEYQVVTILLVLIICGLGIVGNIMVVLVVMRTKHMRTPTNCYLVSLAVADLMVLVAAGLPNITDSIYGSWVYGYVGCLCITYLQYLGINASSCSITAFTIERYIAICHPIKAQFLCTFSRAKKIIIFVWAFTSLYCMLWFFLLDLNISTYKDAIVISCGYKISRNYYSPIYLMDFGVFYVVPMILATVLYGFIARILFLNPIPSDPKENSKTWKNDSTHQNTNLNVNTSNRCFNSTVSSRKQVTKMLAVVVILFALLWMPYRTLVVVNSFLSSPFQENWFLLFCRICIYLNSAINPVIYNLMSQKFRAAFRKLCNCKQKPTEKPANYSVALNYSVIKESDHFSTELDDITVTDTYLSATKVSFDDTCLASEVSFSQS
Chain of Progesterone receptor (Homo sapiens) (P06401 whole entry, looked up): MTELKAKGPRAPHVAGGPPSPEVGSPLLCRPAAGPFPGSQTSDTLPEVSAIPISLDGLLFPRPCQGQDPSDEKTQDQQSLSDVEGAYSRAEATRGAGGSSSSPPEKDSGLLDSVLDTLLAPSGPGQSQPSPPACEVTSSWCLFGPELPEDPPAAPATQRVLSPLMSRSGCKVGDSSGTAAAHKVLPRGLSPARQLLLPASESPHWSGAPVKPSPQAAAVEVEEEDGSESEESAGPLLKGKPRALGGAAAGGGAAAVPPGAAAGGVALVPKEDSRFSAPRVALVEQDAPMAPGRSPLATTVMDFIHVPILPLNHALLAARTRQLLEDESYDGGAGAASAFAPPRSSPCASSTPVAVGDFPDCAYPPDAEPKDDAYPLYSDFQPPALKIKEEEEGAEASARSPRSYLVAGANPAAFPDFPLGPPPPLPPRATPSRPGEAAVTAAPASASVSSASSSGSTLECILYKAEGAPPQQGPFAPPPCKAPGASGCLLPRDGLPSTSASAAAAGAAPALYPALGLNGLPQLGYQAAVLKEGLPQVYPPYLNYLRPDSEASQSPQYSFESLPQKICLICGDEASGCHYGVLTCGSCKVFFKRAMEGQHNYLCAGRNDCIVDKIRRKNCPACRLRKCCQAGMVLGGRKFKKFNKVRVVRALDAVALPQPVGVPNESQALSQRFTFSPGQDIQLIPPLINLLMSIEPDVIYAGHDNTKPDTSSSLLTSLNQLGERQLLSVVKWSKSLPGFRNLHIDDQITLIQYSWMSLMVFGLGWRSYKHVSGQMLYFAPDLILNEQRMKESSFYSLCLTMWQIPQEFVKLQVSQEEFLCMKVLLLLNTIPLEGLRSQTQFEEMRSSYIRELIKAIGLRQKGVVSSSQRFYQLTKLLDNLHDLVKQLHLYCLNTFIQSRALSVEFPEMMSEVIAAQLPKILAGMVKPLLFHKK
Chain of Nuclear receptor subfamily 1 group I member 2 (Homo sapiens) (O75469 whole entry, looked up): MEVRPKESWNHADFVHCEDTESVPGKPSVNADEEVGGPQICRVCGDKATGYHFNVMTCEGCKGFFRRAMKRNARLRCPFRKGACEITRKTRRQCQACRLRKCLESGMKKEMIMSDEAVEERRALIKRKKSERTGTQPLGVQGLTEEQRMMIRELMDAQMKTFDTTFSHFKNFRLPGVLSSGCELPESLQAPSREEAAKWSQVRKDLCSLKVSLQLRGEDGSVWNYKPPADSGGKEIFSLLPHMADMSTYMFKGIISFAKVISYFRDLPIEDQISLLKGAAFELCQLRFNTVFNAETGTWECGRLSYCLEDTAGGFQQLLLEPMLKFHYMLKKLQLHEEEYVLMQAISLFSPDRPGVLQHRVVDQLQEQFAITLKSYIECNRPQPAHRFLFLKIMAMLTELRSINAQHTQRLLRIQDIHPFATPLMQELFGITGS
Chain of Cytochrome P450 2D6 (Homo sapiens) (P10635 whole entry, looked up): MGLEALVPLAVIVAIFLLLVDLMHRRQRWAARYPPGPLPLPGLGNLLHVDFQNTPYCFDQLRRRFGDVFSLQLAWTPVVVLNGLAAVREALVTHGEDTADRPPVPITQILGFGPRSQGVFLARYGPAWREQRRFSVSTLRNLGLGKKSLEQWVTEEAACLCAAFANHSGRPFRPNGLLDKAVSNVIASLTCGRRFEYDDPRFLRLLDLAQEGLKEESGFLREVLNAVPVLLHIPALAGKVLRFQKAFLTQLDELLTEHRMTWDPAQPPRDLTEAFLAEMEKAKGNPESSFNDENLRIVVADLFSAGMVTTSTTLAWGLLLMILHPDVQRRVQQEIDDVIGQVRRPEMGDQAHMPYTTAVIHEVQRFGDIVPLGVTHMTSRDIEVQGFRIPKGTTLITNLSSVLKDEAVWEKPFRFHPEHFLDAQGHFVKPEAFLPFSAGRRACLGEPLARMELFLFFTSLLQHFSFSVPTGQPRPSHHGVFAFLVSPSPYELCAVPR
Chain of Cytochrome P450 2C19 (Homo sapiens) (P33261 whole entry, looked up): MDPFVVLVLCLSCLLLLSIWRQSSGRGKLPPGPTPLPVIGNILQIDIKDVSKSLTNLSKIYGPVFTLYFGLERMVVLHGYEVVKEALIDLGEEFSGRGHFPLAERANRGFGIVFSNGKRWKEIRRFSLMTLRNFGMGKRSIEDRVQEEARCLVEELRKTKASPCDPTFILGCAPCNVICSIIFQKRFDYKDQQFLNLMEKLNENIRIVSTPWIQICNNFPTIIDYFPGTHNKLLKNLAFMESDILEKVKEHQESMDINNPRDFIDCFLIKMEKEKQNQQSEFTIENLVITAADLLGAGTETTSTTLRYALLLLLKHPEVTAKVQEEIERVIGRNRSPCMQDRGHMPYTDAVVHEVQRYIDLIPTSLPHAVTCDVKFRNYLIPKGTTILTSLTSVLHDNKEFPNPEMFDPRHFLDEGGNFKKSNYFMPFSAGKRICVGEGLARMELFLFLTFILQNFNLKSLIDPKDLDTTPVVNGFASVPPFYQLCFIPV
Chain of Nuclear receptor subfamily 1 group I member 2 (Rattus norvegicus) (Q9R1A7 whole entry, looked up): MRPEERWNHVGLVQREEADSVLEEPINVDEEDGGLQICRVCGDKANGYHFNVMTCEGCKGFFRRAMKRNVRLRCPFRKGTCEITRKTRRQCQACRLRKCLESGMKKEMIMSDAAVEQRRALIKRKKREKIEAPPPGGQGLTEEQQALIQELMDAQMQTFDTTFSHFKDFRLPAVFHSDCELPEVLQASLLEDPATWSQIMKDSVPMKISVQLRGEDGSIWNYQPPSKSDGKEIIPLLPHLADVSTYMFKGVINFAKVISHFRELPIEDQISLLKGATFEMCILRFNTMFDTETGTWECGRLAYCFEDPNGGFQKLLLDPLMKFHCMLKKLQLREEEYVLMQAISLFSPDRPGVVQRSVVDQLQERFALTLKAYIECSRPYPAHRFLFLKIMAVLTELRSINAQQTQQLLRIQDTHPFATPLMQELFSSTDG

`COc1ccccc1[N+](=O)[O-]`: the Potency result in assay [1], in assay [2], in assay [3], in assay [4], in [5] and in assay [6] was “inactive” each time. The Potency entry in assay [7], in assay [9], in assay [10], in [11], in [12] and in assay [13] was “inactive” each time. Also, the Potency result in assay [14] and in assay [15] was “inactive” throughout. For the same molecule, the molecule was classed as inactive in assay [8]. Besides, in [16], the Potency result was “inactive and 35.6 µM (active)”.
For `Cc1ccc(C(C)C)cc1`, the Potency entry in assay [1], in [2], in [3], in assay [4], in assay [5] and in assay [6] was “inactive” throughout. Further, the Potency result in assay [7], in [10], in [11], in [12], in assay [13] and in assay [14] was “inactive” in each case. For the same molecule, the Potency result in assay [15] and in assay [16] was “inactive” in each case. The call in [8] was inactive.
On to `CCN(CC)CCNC(=O)c1ccc(N)cc1`, for which the Potency entry in assay [1], in assay [2], in assay [3], in assay [4], in [17] and in [6] was “inactive” in each case. Also, the Potency entry in assay [10], in assay [11], in assay [12] and in [13] was “inactive” throughout.
`O=C(O)Cc1c[nH]c2ccccc12`: the Potency result in [1], in [2], in [3], in assay [4], in assay [5] and in [6] was “inactive” each time. Besides, the Potency entry in assay [10], in [11], in assay [12], in assay [13], in [14] and in assay [15] was “inactive” throughout. In addition, in assay [16], the Potency is 17.8 µM (active) and inactive.
Turning to `N[C@@H](Cc1cc(I)c(Oc2ccc(O)c(I)c2)c(I)c1)C(=O)O`, the Potency entry in assay [1], in assay [3], in assay [4], in assay [5], in [17] and in assay [6] was “inactive” in each case. Also, the Potency entry in assay [9], in assay [10], in assay [11], in [13] and in assay [15] was “inactive” each time. In addition, the Potency entry in [14] was “inactive and 63.7 µM (active)”; in [16] it was “inactive and 74 µM (active)”. The max activation in assay [18] is -2.4% (inactive).
For `CCCOC(=O)NCCCN(C)C`, the Potency entry in [3], in assay [4], in assay [5], in assay [17], in [6] and in assay [10] was “inactive” in each case. Besides, the Potency result in assay [11], in [12], in assay [13] and in [14] was “inactive” throughout. Moreover, the Potency entry was “inactive and 35.6 µM (active)” in assay [15]; 35.6 µM (active) and inactive in assay [16].
